According to the supplement of paper PMC10849652:
Targets with a hit are over-represented here; the source holds about 8,800 in all. About 0.5% of all pairs of compound and target were hits.

What was measured:
Experiment in all cases: log2 fold change, soluble protein after heating vs DMSO (PISA); higher = thermal stabilisation; K562 lysate, 10 uM; active = over 0.2 and 3.5 SD of the protein, either way, in both replicates (recomputed)
[1] = compound: Cc1cn(-c2cc(NC(=O)c3ccc(C)c(Nc4nccc(-c5cccnc5)n4)c3)cc(C(F)(F)F)c2)cn1 [nilotinib]
Outline: (§1)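 Soluble protein was defined as the supernatant remaining after 21,000xg for 90 min, following pooling of heated aliquots and adjustment to 0.5% NP-40 at 4°C. Before that, crude K562 extract at 1 mg/mL protein in PBS pH 7.4 with 1 mM MgCl2 was treated with 10 μM compound for 30 min and heated for 3 min across 48°C-58°C. Quantification used TMTpro 16plex LC-MS/MS with channel sums equalised, and values are log-two fold changes in thermal stability relative to solvent controls from duplicates.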

[2] = compound: Cc1nc(Nc2n[nH]c3c2CN(C(=O)N[C@H](CN(C)C)c2ccccc2)C3(C)C)c2sccc2n1
Outline: as §1

[3] = compound: Cc1nc(Nc2ncc(C(=O)Nc3c(C)cccc3Cl)s2)cc(N2CCN(CCO)CC2)n1 [dasatinib]
Outline: as §1

[4] = compound: Cc1ncc(-c2ccnc(Nc3ccc(S(C)(=O)=O)cc3)n2)n1C(C)C
Outline: as §1

[5] = compound: Cn1cc(-c2ccc3c(c2)CCN3C(=O)Cc2cccc(C(F)(F)F)c2)c2c(N)ncnc21
Outline: as §1

[6] = compound: Cn1cc(CNCC2CCN(c3ncc(C(=O)NO)cn3)CC2)c2ccccc21 [quisinostat]
Outline: as §1

[7] = compound: Cn1cncc1[C@@](N)(c1ccc(Cl)cc1)c1ccc2c(c1)c(-c1cccc(Cl)c1)cc(=O)n2C [tipifarnib]
Outline: as §1

[8] = compound: NC(=O)Nc1cc(-c2cccc(F)c2)sc1C(=O)N[C@H]1CCCNC1
Outline: as §1

[9] = compound: NC(=O)c1cnc(N[C@@H]2CCCC[C@@H]2N)nc1Nc1cccc(-n2nccn2)c1
Outline: as §1

[10] = compound: NC1(c2ccc(-c3nc4ccn5c(=O)[nH]nc5c4cc3-c3ccccc3)cc2)CCC1
Outline: as §1

Measured: log2 fold change

HS1BP3 (UniProt Q53T59)
inactive: [1] 0.021 | [2] -0.016 | [3] 0.023 | [4] -0.007 | [5] 0 | [6] -0.006 | [7] 0.042 | [8] -0.019 | [9] 0.024 | [10] -0.014

IGF2BP2 (UniProt Q9Y6M1)
inactive: [1] -0.051 | [2] 0.008 | [3] -0.055 | [4] -0.008 | [5] 0.031 | [6] 0.012 | [7] 0.028 | [8] 0.06 | [9] 0.016 | [10] 0.019

GON4L (UniProt Q3T8J9)
inactive: [1] 0.003 | [2] 0.012 | [3] 0.025 | [4] 0.067 | [5] 0.041 | [6] -0.061 | [7] -0.01 | [8] 0.019 | [9] -0.02 | [10] 0.022

ISOC2 (UniProt Q96AB3)
inactive: [1] 0.012 | [2] 0.022 | [3] 0.026 | [4] 0.091 | [5] 0 | [6] -0.053 | [7] -0.017 | [8] -0.05 | [9] -0.045 | [10] -0.036

IRF2BPL (UniProt Q9H1B7)
UniProt Q9H1B7, sequence (Q9H1B7 whole entry, looked up): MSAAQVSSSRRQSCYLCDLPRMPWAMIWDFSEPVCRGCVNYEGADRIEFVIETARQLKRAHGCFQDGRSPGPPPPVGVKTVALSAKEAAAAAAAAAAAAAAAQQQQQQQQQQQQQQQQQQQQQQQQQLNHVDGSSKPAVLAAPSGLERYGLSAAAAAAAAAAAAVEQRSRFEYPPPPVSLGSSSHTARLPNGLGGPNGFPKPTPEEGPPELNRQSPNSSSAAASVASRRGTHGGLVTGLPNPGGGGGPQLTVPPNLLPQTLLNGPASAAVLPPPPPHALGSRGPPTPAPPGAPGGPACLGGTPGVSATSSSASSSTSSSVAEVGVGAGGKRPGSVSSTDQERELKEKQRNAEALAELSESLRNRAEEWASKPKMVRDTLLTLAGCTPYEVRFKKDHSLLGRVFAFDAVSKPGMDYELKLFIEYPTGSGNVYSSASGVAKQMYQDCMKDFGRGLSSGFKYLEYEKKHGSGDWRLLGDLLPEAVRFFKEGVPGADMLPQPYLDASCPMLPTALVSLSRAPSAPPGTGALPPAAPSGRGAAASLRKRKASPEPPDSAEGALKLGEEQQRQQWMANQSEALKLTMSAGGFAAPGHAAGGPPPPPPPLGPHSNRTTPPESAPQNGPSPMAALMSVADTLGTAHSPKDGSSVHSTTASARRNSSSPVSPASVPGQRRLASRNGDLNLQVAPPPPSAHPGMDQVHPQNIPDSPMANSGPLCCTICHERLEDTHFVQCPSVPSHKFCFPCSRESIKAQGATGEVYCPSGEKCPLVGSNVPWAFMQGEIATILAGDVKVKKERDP
inactive: [1] 0.001 | [2] 0.005 | [3] -0.043 | [4] 0.054 | [5] -0.059 | [6] 0.032 | [7] -0.069 | [8] -0.01 | [9] 0 | [10] 0

HADH isoform 2 (UniProt Q16836)
active: [3] 0.288
inactive: [1] -0.028 | [2] 0.049 | [4] 0.031 | [5] 0.008 | [6] 0.124 | [7] 0.032 | [8] -0.006 | [9] 0.029 | [10] -0.031

KEAP1 (UniProt Q14145)
inactive: [1] -0.01 | [2] 0.01 | [3] -0.023 | [4] -0.014 | [5] -0.044 | [6] -0.078 | [7] -0.02 | [8] 0.011 | [9] 0.022 | [10] -0.002

GSTP1 (UniProt P09211)
inactive: [1] 0.006 | [2] -0.001 | [3] -0.035 | [4] -0.003 | [5] -0.01 | [6] -0.016 | [7] 0.029 | [8] -0.029 | [9] -0.004 | [10] 0.01

IARS2 (UniProt Q9NSE4)
UniProt Q9NSE4, sequence (Q9NSE4 whole entry, looked up): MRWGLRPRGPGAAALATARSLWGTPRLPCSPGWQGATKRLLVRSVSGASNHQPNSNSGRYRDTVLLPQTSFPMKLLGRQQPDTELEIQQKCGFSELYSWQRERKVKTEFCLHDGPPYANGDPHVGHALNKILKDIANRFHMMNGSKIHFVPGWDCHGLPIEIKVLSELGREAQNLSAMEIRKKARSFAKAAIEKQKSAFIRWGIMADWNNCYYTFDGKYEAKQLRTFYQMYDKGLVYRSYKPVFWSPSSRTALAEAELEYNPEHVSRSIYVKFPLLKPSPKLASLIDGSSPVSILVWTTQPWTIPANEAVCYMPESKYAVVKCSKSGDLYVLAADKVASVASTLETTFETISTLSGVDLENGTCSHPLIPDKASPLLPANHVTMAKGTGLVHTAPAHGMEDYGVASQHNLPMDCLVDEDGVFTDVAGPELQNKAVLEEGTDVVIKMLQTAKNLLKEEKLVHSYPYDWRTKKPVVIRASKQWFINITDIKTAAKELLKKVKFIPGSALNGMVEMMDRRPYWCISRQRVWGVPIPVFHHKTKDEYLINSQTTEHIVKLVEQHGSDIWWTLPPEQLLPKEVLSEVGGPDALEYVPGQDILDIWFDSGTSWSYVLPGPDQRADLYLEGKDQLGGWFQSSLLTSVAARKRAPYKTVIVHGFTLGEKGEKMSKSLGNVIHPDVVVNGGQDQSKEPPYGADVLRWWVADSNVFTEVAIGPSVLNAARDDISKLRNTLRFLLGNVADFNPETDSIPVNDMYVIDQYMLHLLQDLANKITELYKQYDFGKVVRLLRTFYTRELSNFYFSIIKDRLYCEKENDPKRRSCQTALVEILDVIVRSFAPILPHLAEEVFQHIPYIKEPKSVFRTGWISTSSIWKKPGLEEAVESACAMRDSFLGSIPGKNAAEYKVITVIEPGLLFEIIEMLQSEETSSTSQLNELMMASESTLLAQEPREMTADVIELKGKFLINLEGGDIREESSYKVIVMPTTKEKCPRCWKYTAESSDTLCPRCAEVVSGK
inactive: [1] 0.016 | [2] -0.007 | [3] -0.021 | [4] 0.026 | [5] 0 | [6] 0.022 | [7] 0.006 | [8] 0.021 | [9] 0.02 | [10] -0.004

HIST2H2BC (UniProt Q6DN03)
inactive: [1] 0.003 | [2] -0.021 | [3] 0.051 | [4] -0.01 | [5] -0.079 | [6] -0.014 | [7] 0.037 | [8] 0.016 | [9] -0.01 | [10] 0.058

HAUS8 (UniProt Q9BT25)
UniProt Q9BT25, sequence (Q9BT25 whole entry, looked up): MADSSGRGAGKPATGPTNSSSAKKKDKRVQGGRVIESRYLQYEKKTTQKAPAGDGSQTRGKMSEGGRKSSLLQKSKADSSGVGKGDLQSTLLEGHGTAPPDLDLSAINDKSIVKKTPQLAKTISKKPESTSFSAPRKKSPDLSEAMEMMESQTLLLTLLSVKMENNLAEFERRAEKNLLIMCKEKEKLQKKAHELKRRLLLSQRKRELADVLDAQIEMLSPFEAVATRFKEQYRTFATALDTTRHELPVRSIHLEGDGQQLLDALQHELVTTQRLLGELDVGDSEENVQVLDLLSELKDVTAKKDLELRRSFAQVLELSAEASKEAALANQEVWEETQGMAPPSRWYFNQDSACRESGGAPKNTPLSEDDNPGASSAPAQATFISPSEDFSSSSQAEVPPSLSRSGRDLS
inactive: [1] 0.025 | [2] 0.026 | [3] -0.073 | [4] 0.005 | [5] 0.015 | [6] -0.085 | [7] 0.004 | [8] 0.042 | [9] 0.02 | [10] 0.006

IARS (UniProt P41252)
inactive: [1] 0.007 | [2] -0.007 | [3] -0.042 | [4] -0.015 | [5] 0.053 | [6] -0.02 | [7] -0.003 | [8] 0.038 | [9] 0.001 | [10] -0.029

KHK isoform 2 (UniProt P50053)
UniProt P50053, sequence (P50053 whole entry, looked up): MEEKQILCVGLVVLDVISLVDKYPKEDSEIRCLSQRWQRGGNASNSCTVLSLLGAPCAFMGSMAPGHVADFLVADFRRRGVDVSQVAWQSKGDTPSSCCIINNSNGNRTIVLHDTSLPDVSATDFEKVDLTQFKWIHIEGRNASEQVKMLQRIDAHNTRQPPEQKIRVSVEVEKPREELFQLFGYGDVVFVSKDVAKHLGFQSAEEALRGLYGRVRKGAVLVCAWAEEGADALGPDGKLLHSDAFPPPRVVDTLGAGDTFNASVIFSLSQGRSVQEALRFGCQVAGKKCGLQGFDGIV
inactive: [1] -0.004 | [2] 0.035 | [3] -0.075 | [4] -0.02 | [5] -0.035 | [6] -0.021 | [7] -0.043 | [8] -0.019 | [9] -0.018 | [10] -0.023

INTS10 (UniProt Q9NVR2)
inactive: [1] -0.01 | [2] -0.025 | [3] -0.054 | [4] -0.024 | [5] 0.109 | [6] -0.034 | [7] -0.021 | [8] 0.011 | [9] 0.039 | [10] 0.028

HAUS6 (UniProt Q7Z4H7)
inactive: [1] -0.022 | [2] -0.008 | [3] -0.057 | [4] 0.022 | [5] 0.038 | [6] -0.066 | [7] 0.053 | [8] 0.035 | [9] -0.055 | [10] -0.004

GOLPH3 (UniProt Q9H4A6)
inactive: [1] -0.008 | [2] 0.008 | [3] -0.071 | [4] 0.044 | [5] -0.013 | [6] -0.065 | [7] -0.039 | [8] 0.012 | [9] -0.023 | [10] -0.02

HLCS (UniProt P50747)
inactive: [1] -0.005 | [2] -0.005 | [3] 0.012 | [4] -0.003 | [5] 0.068 | [6] -0.022 | [7] -0.006 | [8] -0.011 | [9] 0.024 | [10] 0.02

ISY1 isoform 1 (UniProt Q9ULR0)
UniProt Q9ULR0, sequence (Q9ULR0 whole entry, looked up): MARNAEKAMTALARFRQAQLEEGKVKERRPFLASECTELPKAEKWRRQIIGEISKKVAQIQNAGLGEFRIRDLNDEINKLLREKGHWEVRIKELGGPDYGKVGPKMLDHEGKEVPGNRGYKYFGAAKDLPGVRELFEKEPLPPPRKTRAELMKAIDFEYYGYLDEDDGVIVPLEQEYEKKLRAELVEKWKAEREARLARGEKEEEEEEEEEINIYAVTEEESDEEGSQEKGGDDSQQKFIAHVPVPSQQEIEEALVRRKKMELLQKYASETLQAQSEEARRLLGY
inactive: [1] 0.012 | [2] 0.026 | [3] 0.002 | [4] -0.024 | [5] -0.082 | [6] -0.036 | [7] -0.018 | [8] 0.014 | [9] -0.012 | [10] -0.01

HNRNPH2 (UniProt P55795)
inactive: [1] -0.07 | [2] 0.04 | [3] 0.049 | [4] 0.071 | [5] 0.003 | [6] -0.147 | [7] -0.003 | [8] 0.014 | [9] -0.037 | [10] -0.113

INTS3 (UniProt Q68E01)
inactive: [1] -0.007 | [2] 0.007 | [3] -0.05 | [4] -0.045 | [5] 0.005 | [6] -0.038 | [7] 0.09 | [8] 0.028 | [9] -0.002 | [10] -0.028

HSD17B10 (UniProt Q99714)
inactive: [1] 0 | [2] -0.044 | [3] -0.034 | [4] -0.001 | [5] -0.017 | [6] -0.01 | [7] 0.008 | [8] 0.013 | [9] -0.002 | [10] 0.005

HMGCS1 (UniProt Q01581)
UniProt Q01581, sequence (Q01581 whole entry, looked up): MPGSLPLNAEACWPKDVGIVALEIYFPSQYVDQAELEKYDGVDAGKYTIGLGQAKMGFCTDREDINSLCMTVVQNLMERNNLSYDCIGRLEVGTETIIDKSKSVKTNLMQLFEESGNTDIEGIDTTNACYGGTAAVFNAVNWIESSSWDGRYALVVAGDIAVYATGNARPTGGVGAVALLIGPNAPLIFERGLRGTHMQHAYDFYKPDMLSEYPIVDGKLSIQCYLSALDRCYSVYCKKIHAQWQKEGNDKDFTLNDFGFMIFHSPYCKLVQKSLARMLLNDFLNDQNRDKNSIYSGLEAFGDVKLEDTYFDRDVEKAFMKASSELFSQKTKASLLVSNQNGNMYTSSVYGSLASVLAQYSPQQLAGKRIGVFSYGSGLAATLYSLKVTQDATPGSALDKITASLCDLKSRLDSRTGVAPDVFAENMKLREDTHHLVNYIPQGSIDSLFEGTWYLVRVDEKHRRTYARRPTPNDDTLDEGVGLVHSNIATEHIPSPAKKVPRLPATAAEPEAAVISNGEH
inactive: [1] 0.003 | [2] -0.015 | [3] 0.02 | [4] 0.012 | [5] -0.005 | [6] -0.007 | [7] 0.001 | [8] -0.016 | [9] -0.008 | [10] -0.018

HLTF (UniProt Q14527)
inactive: [1] -0.039 | [2] 0.004 | [3] -0.041 | [4] -0.051 | [5] 0.05 | [6] 0.021 | [7] -0.148 | [8] 0.102 | [9] 0.055 | [10] -0.085

GLUL (UniProt P15104)
UniProt P15104, sequence (P15104 whole entry, looked up): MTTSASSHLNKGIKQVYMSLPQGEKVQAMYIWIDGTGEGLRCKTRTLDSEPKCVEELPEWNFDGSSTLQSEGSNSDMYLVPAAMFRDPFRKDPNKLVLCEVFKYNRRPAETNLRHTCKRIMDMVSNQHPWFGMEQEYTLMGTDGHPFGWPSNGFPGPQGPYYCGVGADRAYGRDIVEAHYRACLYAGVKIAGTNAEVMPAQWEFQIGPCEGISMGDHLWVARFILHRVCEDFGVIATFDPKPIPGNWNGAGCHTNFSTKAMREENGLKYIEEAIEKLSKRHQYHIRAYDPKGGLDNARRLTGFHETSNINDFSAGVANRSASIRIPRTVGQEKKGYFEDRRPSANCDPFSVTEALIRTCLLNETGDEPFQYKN
inactive: [1] -0.008 | [2] -0.012 | [3] 0.054 | [4] -0.026 | [5] -0.002 | [6] 0.071 | [7] 0.027 | [8] -0.032 | [9] 0.009 | [10] -0.003

HARS (UniProt P12081)
inactive: [1] 0.031 | [2] 0.003 | [3] -0.006 | [4] -0.015 | [5] 0.008 | [6] -0.021 | [7] 0.019 | [8] -0.019 | [9] 0.005 | [10] 0.021

HACE1 (UniProt Q8IYU2)
UniProt Q8IYU2, sequence (Q8IYU2 whole entry, looked up): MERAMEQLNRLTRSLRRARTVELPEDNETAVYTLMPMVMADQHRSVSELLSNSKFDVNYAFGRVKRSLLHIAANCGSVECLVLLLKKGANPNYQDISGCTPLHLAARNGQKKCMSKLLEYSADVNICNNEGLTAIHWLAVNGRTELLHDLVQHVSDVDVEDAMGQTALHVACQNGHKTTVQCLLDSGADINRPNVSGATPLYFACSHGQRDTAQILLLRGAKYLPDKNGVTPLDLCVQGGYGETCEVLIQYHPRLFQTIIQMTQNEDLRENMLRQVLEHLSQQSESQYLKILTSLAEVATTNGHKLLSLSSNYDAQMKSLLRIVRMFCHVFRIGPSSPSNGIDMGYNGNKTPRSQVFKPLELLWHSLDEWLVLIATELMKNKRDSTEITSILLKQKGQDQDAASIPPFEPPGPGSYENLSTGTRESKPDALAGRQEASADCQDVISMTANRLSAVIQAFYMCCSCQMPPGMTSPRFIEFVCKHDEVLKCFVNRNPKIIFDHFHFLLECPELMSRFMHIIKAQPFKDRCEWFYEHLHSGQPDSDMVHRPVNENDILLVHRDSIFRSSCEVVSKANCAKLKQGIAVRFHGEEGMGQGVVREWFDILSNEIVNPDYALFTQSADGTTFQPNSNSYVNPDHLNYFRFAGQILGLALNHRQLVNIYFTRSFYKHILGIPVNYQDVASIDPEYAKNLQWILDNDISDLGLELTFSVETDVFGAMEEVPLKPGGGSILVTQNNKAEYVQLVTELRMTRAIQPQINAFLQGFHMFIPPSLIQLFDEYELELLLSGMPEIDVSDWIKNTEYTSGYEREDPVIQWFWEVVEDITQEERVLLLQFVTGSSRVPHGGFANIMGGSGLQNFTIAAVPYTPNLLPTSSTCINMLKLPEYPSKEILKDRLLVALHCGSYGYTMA
inactive: [1] -0.027 | [2] 0.043 | [3] -0.154 | [4] 0.035 | [5] -0.084 | [6] 0.061 | [7] -0.175 | [8] 0.181 | [9] 0.028 | [10] -0.02

KCT2 (UniProt Q8NC54)
UniProt Q8NC54, sequence (Q8NC54 whole entry, looked up): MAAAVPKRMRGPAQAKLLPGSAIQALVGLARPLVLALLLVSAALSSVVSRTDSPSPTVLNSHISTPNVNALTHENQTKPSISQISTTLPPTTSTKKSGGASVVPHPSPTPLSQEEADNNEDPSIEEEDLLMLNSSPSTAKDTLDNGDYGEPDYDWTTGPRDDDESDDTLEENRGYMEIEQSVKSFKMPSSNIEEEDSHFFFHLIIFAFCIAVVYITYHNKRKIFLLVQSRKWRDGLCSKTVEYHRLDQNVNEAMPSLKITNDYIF
inactive: [1] -0.034 | [2] 0.008 | [3] 0.025 | [4] -0.025 | [5] 0.043 | [6] 0.031 | [7] 0.001 | [8] 0.024 | [9] 0.051 | [10] 0.005

HSPA8 (UniProt E9PN89)
inactive: [1] 0.013 | [2] -0.008 | [3] -0.209 | [4] -0.055 | [5] -0.032 | [6] -0.415 | [7] 0.006 | [8] 0 | [9] 0.084 | [10] -0.089

HMGN4 (UniProt O00479)
inactive: [1] 0.049 | [2] -0.072 | [3] 0.192 | [4] 0.009 | [5] 0.003 | [6] 0.171 | [7] 0.001 | [8] -0.019 | [9] 0.012 | [10] -0.028
